Screening data deposited in PubChem by National Center for Advancing Translational Sciences (NCATS).
Tau ThT inhib – tau fibrillization inhibition (ThT binding) | recombinant tau K18 P301L, heparin-induced fibrillization, ThT fluorescence | Potency, µM (highest dose often 57.4 µM), for the others: at the top dose activity, negative = inhibition, hits mostly inhibitors | 270,000 tested, 2.1% active | AID 1460; note: nearly all actives have a fitted effect of over 55% in size
Target sequence (P10636 561-689 P618L limits assumed): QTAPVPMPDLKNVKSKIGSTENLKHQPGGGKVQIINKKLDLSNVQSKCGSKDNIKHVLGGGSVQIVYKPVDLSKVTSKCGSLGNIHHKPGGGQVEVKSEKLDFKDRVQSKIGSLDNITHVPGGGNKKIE
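Using a mix of unlabeled (15 uM) and Alexa 594-labeled (0.24 uM) tau K18 P301L, heparin-triggered fibrillization over 6 hr at 37 C was scored by ThT fluorescence.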
Tau fluor counter – counter-screen for tau fibril formation inhibitors; Potency, µM (series often up to 57.7 µM), for inactives: at the highest dose activity change, negative = decrease; 280,000 tested, 0.93% active; tau K18 P301L (four-repeat tau fragment) Alexa594 fluorescence, heparin fibrillization; note: nearly all actives have a fitted effect of over 55% in size
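Human K18 P301L tau (15 uM unlabeled plus 0.24 uM Alexa 594-labeled, final) in 100 mM sodium acetate pH 7 was mixed with compound and 20 uM heparin and incubated 6 hr at 37 C.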
TR SRC2 fluor cs – counter-screen for TRb-SRC2 inhibitors: fluorescence interference. TRb/SRC2 Texas Red total fluorescence interference. AID 1479. Potency, µM (top dose mostly 106 µM), for inactives: at the top dose fluorescence change, negative = quenching. 280,000 tested, 0.29% active; active = well fitted curve in either direction with a large enough effect; inconclusive = small, poorly fitted or top-dose-only effect
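Human TRβ ligand-binding domain (0.6 uM) and Texas Red SRC2 peptide (20 nM) in Tris buffer with 1 uM T3 and 5% DMSO were incubated with pinned compound for 5 hr at ambient temperature. Total fluorescence was computed as S + 2P (555/632 nm).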
TRb SRC2 PPI – TRbeta-SRC2 interaction inhibition | TRbeta-SRC2 peptide binding, fluorescence polarization; receptor liganded with 1 µM T3 | Potency, µM (titrated, usually from 106 µM), for the others: at the highest dose activity change, negative = inhibition, actives largely listed as inhibitors | 280,000 tested, 0.065% active | AID 1469;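 note: plate controls were bound peptide for no effect and peptide without receptor for full effect; nearly all actives have a fitted effect of over 50% in size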
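TRb LBD 0.6 uM + Texas Red SRC2 peptide 20 nM, 1 uM T3, Tris buffer w/ 5% DMSO; compound pinned, 5 h RT; FP read ex 555/em 632; normalized to unbound and bound controls.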
Tau fibril FP – inhibitors of human tau fibril formation; Potency, µM (top dose mostly 57.7 µM), for inactives: top-dose activity, negative = inhibition, most hits filed as inhibitors; 280,000 tested, 0.39% active; AID 1468; P10636; K18 P301L tau heparin fibrillization, Alexa594 FP, 6 h; note: nearly all actives have a fitted effect of over 55% in size
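Recombinant K18 P301L […], labeled with Alexa 594 at 0.24 uM over 15 uM unlabeled; heparin inducer 20 uM final; 37 C, 6 hr; FP endpoint.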
JMJD2E inh – JMJD2E (human) inhibition; JMJD2E catalytic domain, FDH-coupled NADH fluorescence (FDH is formaldehyde dehydrogenase); Potency, µM (top dose mostly 57.1 µM), without a hit: at the highest dose activity change, negative = inhibition, hits mostly inhibitors; 230,000 tested, 1.6% active; AID 2147; active = well fitted inhibition curve with a large enough effect, not every such curve was filed as active; inconclusive = small, poorly fitted or top-dose-only effect, or another doubt; inactive = no such curve, though single readings can be large or run the other way;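 note: 0% = wells with enzyme and -100% = buffer wells without enzyme; nearly all actives have a fitted effect of over 50% in size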
Target sequence (B2RXH2 1-337 limits assumed): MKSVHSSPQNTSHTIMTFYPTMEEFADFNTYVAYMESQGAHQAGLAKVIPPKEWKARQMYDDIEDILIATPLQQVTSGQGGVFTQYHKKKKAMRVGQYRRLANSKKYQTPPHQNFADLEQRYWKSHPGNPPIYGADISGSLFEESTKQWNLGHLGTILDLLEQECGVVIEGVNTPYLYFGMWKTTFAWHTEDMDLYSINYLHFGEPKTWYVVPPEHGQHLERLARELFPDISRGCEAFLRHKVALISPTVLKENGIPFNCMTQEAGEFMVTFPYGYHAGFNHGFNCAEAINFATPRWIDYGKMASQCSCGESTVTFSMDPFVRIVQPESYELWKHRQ
* hit, by the source's call; ? = inconclusive; / = no result given; ! = not active in a repeat; [ ] = another dose, or the depositor's remark. In the library only some 3.5% were active in any assay of this set; here they are far more common. Unless noted, calls come from the whole dose curve; as a rule, active = well fitted curve in the direction sought with a large enough effect; inconclusive = small, poorly fitted or top-dose-only effect, or another doubt; inactive = no such curve, though single readings can be large; an effect the other way counts as inactive or inconclusive. Unless noted, % is set by controls: 0 for no effect and ±100 for the full control effect; potency is the fitted concentration of half-maximal effect.

SMILES	Tau ThT inhib	Tau fluor counter	TR SRC2 fluor cs	TRb SRC2 PPI	Tau fibril FP	JMJD2E inh
C/C(=N\NC(=O)CSCc1ccc([N+](=O)[O-])cc1)c1ccccc1O	?	-24.4%	-3.1%	2.0%	0.5%	25.1µM*
CCc1ccccc1N1CSC2=C(C#N)C(c3ccccc3F)CC(=O)N2C1 (stereo unspecified)	28.2µM*	-18.5%	2.3%	2.5%	?	31.6µM*
COc1ccc(-c2cn[nH]c2-c2ccc(OCc3ccc(F)cc3)cc2O)cc1OC	-14.9%	8.91µM*[quencher]	-0.2%	10.0%	?	?
NS(=O)(=O)c1ccc(Nc2nc(-c3ccc(F)cc3)cs2)cc1	?	15.8µM*[quencher]	-4.4%	-4.2%	12.1%	-8.8%
COc1ccc(CC(=O)N2CCc3cc(OC)c(OC)cc3C2COc2cc(C)cc(C)c2)cc1OC (stereo unspecified)	-8.5%	-3.2%	1.2%	9.2%	6.6%	/
Oc1ccc(Br)cc1/C=N/Nc1ncc(-c2ccccc2)cn1	?	-5.5%	-1.6%	0.0%	-0.4%	5.8%
Cc1ccc(C2CC(=O)C=C(NCc3ccccc3)C2)cc1 (stereo unspecified)	3.2%	9.5%	-1.4%	1.4%	3.9%	4.4%
O=C(c1cc(O)c(O)c([N+](=O)[O-])c1)c1ccccc1F	?	-20.5%	?	3.7%	3.9%	11.2µM*
CCSc1nc2ccccc2n1C(=O)/C=C\c1ccc(OC)c(OC)c1	10µM*	-17.5%	-1.3%	-2.3%	?	-0.1%
Fc1ccc2nc(Nc3nc4cc5c(cc4s3)OCO5)sc2c1	?	3.55µM*[quencher]	-0.3%	-1.8%	?	324.1%
O=C(COC(=O)CCC(=O)c1cccs1)NCc1ccc(Cl)cc1	-5.0%	-3.9%	0.5%	-9.6%	13.2%	12.0%
COc1ccc2[nH]c3c(N4CC(C)OC(C)C4)ncnc3c2c1 (stereo unspecified)	-24.7%	-13.7%	-5.3%	-15.5%	8.5%	?
O=[N+]([O-])c1ccccc1-c1ccc(C(=S)N2CCCC2)o1	15.8µM*	?	-4.2%	1.0%	?	25.1µM*
O=C(NCCNC(=O)c1cc(OCC(F)(F)F)ccc1OCC(F)(F)F)Nc1cccc(C(F)(F)F)c1	-19.2%	?	-0.3%	0.4%	10µM*	-11.1%
Cc1nnc(NC(=O)Nc2cccc(Cl)c2)s1	-0.3%	-22.9%	-1.8%	-3.7%	0.7%	4.5%
COC(=O)[C@H]1C(OC)[C@@H](OC(=O)c2cc(OC)c(OC)c(OC)c2)C[C@@H]2CN3CCc4c([nH]c5cc(OC)ccc45)[C@H]3C[C@H]21 (stereo partly specified)	10µM*	?	?	-6.8%	?	?
CCOc1ccc(N2C(=O)c3cccnc3C2Nc2ccc(Cl)cc2)cc1 (stereo unspecified)	-4.6%	-14.9%	-1.3%	2.3%	-3.9%	3.4%
CC(OC(=O)c1cccnc1)C(=O)NCc1ccc2c(c1)OCO2 (stereo unspecified)	-3.6%	-1.9%	-4.1%	-0.9%	0.7%	-6.2%
CCN1CCN(c2cc(C)c3cc(NC(=O)c4cnccn4)ccc3n2)CC1	?	-13.6%	-10.8%	6.6%	1.5%	-4.0%
COc1ccc(C(=O)N/N=C/c2sc3ccccc3c2O)cc1	1.78µM*	?	-0.2%	-7.1%	-0.1%	35.5µM*
Oc1c(C2=NCCNC(C(F)(F)F)=C2)ccc2ccccc12	6.31µM*	?	-3.8%	0.6%	?	-26.5%
Cc1cccc(N2CCN(C(=O)C3CCN(c4ncnc5c4nc4n5CCCCC4)CC3)CC2)c1C	?	3.9%	?	4.1%	5.0%	/
Cc1ccc2[nH]c(O)c(N=Nc3nc4ccccc4s3)c2c1	/	?	-4.7%	7.3%	0.8%	7.1%
C=CCn1c(O)c(CN2CCN(Cc3ccccc3)CC2)c(C)c(C#N)c1=O	15.8µM*	-23.4%	4.6%	-5.6%	?	?
Nc1nc(N)c(C=Nc2ccc(Br)cc2)c(Nc2ccc(Br)cc2)n1	28.2µM*	10µM*[quencher]	-2.5%	-0.2%	?	-2.8%
